# Calls of active or inactive are those of the source.
# What was measured:
# [1] = tested on: Human papillomavirus type 1a protein E7 (residues 44-93); assay: small molecules binding HPV E7 44-93 – biochemical, small-molecule microarray, residues 44-93, 635 nm fluorescence, primary screen (AID 1108); settings: fluorescence 635 nm, higher = more signal;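 note: E7 fragment applied at 1 µg/mL in TBST for 1 h at 4 C; score combines spot fluorescence with its signal to noise ratio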
# [2] = hepatitis C replication reporter changes, two-sided – Huh7 cells, luciferase reporter, HCV replication inhibitor project, primary screen (AID 1109); settings: Huh7 HCV replicon luciferase reporter, 48 h; higher = more signal;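 note: huh7 hepatoma cells harbouring a luciferase neomycin HCV replicon reporter; luciferase luminescence as measure of HCV replicon replication; test concentration not given here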
# [3] = molecular target: Left-right determination factor 2 (Homo sapiens) (UniProt O00292); assay: small molecules binding LEFTY2 protein – biochemical, small-molecule microarray, 635 nm fluorescence scan, primary screen (AID 1110); settings: higher = more signal
# [4] = molecular target: Calmodulin-1 (Homo sapiens) (UniProt P0DP23); assay: small molecules binding calmodulin-1 with EGTA – biochemical, small-molecule microarray, Cy5-labelled CALM1, profiling panel (AID 1111); settings: Cy5-CALM1 binding fluorescence, higher = more signal;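 note: labelled calmodulin applied in Tris saline Tween buffer holding calcium plus EGTA and DTT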
# [5] = molecular target: Calmodulin-1 (Homo sapiens) (UniProt P0DP23); assay: small molecules binding Ca-loaded calmodulin-1 – biochemical, small-molecule microarray, Cy5-labelled CALM1, plus calcium, artefact control for SMM control-protein annotation, profiling panel (AID 1112); settings: Cy5-CALM1 binding fluorescence, higher = more signal;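 note: score merges spot fluorescence with signal to noise from triplicate slides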
# [6] = probe aWnt5a binding to arrayed compounds – biochemical, biotinylated probe, 635/667 nm fluorescence, primary screen (AID 1113); settings: small-molecule microarray, higher = more signal;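 note: score merges 667 nm fluorescence intensity with signal-to-noise per printed feature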
# [7] = probe aShh binding to arrayed compounds – biochemical, biotinylated probe, 635/667 nm fluorescence, primary screen (AID 1114); settings: small-molecule microarray, higher = more signal;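 note: probe is biotin-labelled aShh protein from a stem cell growth factor screen; measures binding of labelled protein to compounds printed on the slide; score merges feature fluorescence at 667 nm with signal-to-noise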
# [8] = probe aNog binding to arrayed compounds – biochemical, biotinylated probe, 635/667 nm fluorescence, primary screen (AID 1115); settings: small-molecule microarray, higher = more signal;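 note: probe is biotinylated aNog protein used at 0.15 µg/mL for 1 h at 4 C; z-score combines 667 nm fluorescence of each spot with its signal to noise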
# [9] = molecular target: Torsin-1A-interacting protein 1 (Homo sapiens) (UniProt Q5JTV8); assay: compound microarray binding of lysate hLAP1 – cell lysate, small-molecule microarray, COS7 lysate, 635/667 nm fluorescence, primary screen (AID 1116); settings: 635 nm fluorescence, higher = more signal
# [10] = molecular target: Alpha-bungarotoxin (Bungarus multicinctus) (UniProt P60615); assay: compounds binding labelled alpha-BTX control protein – biochemical, small-molecule microarray, Alexa647 label, 635/667 nm fluorescence, artefact control for SMM control protein annotation, profiling panel (AID 1117); settings: alpha-BTX-A647 binding fluorescence, higher = more signal
# [11] = molecular target: Albumin (Bos taurus) (UniProt P02769); assay: compounds binding labelled BSA control protein – biochemical, small-molecule microarray, Alexa647 label, 635/667 nm fluorescence, artefact control for SMM control protein annotation, profiling panel (AID 1118); settings: BSA-A647 binding, fluorescence 635 nm, higher = more signal;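 note: score merges 667 nm emission intensity and signal-to-noise per printed compound spot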
# [12] = probe aXIP binding to arrayed compounds – biochemical, NeuroSMM set, 635/667 nm fluorescence, primary screen (AID 1119); settings: small-molecule microarray, higher = more signal, called active from +8 up or from −8 down;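 note: probe is the protein aXip251-270 applied at 1 µg/mL to compound-printed slides; binding of probe to printed compounds measured as 667 nm fluorescence plus signal to noise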
# [13] = probe aNOTCH3 binding on compound microarray – biochemical, small-molecule microarray, 635/667 nm fluorescence, primary screen (AID 1120); settings: higher = more signal;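 note: probe is a biotin-tagged antibody raised against NOTCH3 rather than NOTCH3 protein; score merges spot fluorescence near 667 nm with spot signal to noise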
# [14] = probe aNOTCH2 binding on compound microarray – biochemical, small-molecule microarray, 635/667 nm fluorescence, primary screen (AID 1121); settings: higher = more signal;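 note: score merges feature fluorescence read at 667 nm with its signal to noise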
# [15] = molecular target: Carbonic anhydrase 2 (Homo sapiens) (UniProt P00918); assay: compounds binding carbonic anhydrase 2 – biochemical, small-molecule microarray, Alexa647-labelled CAII, profiling panel (AID 1122); settings: CAII-A647 binding fluorescence, higher = more signal
# [16] = COS7 lysate on small-molecule microarray, probe aHis, 635 nm (AID 1123); settings: COS7 cell lysate, fluorescence, higher = more signal;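 note: z-score combines 667nm fluorescence intensity with signal-to-noise per printed compound spot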
# [17] = probe aLAP1 signal on lysate-treated microarray – cell lysate, small-molecule microarray, COS7 lysate, primary screen (AID 1124); settings: probe aLAP1, fluorescence, higher = more signal;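 note: lysate comes from COS7 cells expressing LAP1 and is applied at 0.3 µg/mL; score merges spot fluorescence near 667 nm with signal-to-noise over triplicate slides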
# [18] = tested on: Sam68 (KHDRBS1); assay: compounds binding KHDRBS1 protein – biochemical, small-molecule microarray, 635 nm fluorescence, primary screen (AID 1125); settings: higher = more signal;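 note: score merges 667 nm channel intensity with signal to noise over triplicate slides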
# [19] = tested on: Chordin-like protein 2 (CHRDL2); assay: compounds binding chordin-like 2 – biochemical, small-molecule microarray, 635 nm fluorescence, primary screen (AID 1126); settings: fluorescence 635 nm, higher = more signal;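 note: printed compound slides probed with Chrdl2 protein at 4 µg/mL for 1 h at 4 C; score merges 667 nm emission intensity with signal to noise over three replicate slides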
# [20] = molecular target: Concanavalin-A (Canavalia ensiformis) (UniProt P02866); assay: compounds binding concanavalin A lectin – biochemical, small-molecule microarray, Alexa647 label, 635 nm, artefact control for SMM control protein annotation, primary screen (AID 1127); settings: ConA-A647 binding fluorescence, higher = more signal;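 note: z combines 667 nm emission intensity with signal-to-noise across three replicate slides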
# Sequence of Concanavalin-A (Canavalia ensiformis) (P02866 whole entry, looked up): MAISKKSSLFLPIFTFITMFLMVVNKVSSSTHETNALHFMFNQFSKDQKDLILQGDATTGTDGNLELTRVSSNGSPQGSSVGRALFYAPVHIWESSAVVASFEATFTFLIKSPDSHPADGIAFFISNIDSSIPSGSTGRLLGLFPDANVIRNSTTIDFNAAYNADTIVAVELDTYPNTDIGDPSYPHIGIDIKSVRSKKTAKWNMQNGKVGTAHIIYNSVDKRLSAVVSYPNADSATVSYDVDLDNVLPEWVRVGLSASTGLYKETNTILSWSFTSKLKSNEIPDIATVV
# Sequence of Alpha-bungarotoxin (Bungarus multicinctus) (P60615 whole entry, looked up): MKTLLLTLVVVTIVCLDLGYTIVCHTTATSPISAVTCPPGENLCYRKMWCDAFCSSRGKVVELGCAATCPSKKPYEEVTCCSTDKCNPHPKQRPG
# Sequence of Albumin (Bos taurus) (P02769 whole entry, looked up): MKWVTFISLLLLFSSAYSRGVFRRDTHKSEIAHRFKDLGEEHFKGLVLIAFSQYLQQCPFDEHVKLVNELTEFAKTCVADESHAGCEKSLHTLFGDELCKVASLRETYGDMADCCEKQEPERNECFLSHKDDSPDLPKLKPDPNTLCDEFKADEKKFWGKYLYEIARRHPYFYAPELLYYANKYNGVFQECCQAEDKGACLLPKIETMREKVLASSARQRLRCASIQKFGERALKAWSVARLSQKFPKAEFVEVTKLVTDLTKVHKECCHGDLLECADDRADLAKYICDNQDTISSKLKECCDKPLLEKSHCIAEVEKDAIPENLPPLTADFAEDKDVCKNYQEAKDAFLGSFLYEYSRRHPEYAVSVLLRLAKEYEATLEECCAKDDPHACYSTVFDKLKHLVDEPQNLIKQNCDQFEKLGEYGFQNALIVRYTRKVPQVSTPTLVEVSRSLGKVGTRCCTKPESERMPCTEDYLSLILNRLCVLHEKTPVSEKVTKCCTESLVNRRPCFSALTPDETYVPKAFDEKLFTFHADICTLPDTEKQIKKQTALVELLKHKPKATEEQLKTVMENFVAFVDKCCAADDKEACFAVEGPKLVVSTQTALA
# Sequence of Torsin-1A-interacting protein 1 (Homo sapiens) (Q5JTV8 whole entry, looked up): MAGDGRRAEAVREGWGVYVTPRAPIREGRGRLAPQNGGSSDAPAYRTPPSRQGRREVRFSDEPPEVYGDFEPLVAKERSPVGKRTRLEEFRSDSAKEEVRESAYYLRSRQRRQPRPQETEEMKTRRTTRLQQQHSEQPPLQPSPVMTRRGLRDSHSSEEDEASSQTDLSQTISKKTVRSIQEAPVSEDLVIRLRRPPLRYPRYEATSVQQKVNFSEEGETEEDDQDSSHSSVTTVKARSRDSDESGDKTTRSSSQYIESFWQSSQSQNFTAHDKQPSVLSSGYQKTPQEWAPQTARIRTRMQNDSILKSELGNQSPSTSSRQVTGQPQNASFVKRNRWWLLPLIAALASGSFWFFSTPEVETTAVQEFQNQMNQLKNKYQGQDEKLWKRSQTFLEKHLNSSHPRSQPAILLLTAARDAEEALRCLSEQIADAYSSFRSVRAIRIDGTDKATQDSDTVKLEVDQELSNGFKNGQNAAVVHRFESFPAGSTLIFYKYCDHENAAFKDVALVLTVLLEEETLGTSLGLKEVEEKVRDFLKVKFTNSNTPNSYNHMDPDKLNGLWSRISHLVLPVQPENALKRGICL
# Sequence of Left-right determination factor 2 (Homo sapiens) (O00292 whole entry, looked up): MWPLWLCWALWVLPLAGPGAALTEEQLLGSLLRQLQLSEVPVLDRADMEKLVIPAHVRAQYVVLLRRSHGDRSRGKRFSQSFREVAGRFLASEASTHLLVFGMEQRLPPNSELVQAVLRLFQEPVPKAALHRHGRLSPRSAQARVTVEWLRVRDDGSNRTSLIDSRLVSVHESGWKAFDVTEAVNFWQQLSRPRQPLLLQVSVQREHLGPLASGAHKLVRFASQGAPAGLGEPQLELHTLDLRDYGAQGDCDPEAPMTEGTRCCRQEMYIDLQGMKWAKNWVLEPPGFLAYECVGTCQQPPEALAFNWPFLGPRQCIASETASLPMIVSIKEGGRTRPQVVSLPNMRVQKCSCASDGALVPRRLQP
SMILES,composite z-score [1],z-score [2],composite z-score [3],composite z-score [4],composite z-score [5],composite z-score [6],composite z-score [7],composite z-score [8],composite z-score [9],composite z-score [10],composite z-score [11],composite Z-score [12],composite z-score [13],composite z-score [14],composite z-score [15],composite z-score [16],composite z-score [17],composite z-score [18],composite z-score [19],composite z-score [20]
C=CCNC(=O)[C@H]1[C@@H]2C(=O)O[C@@H](c3ccccc3)[C@@H](c3ccccc3)N2[C@@H](c2ccc(O)cc2)[C@]12C(=O)Nc1ccc(C#CCC(C(=O)OC)C(=O)OC)cc12,-0.952,-0.174,-0.243,-0.416,-0.401,-0.0495,0.171,-0.302,0.49,0.0559,0.0574,-0.209 (inactive),-0.217,0.0098,0.649,1.23,0.877,0.421,0.952,-0.273
CC(C)c1ccc(NN2C(C(O)C(C)c3ccccc3)C=CC3C(=O)N(c4ccccc4)C(=O)C32)cc1 (stereo not given),-0.377,1.63,0.162,2.61,1.35,0.474,0.252,2.01,2.3,2.13,1.03,0.304 (inactive),0.578,0.589,0.749,3.34,0.952,1.28,0.306,1.17
CCCCCCc1nc(Cc2cc(OC)c(OC)c(OC)c2)c(C)c2c1[Si](C(C)C)(C(C)C)OC2,0.495,-0.715,0.0746,-0.0235,-0.128,-0.0721,0.14,-0.0587,0.18,-0.101,-0.287,0.108 (inactive),-0.13,-0.178,-0.0168,0.0854,-0.251,0.294,0.19,0.0356
CN(C)CCCCCCNC(=O)[C@@H]1C[C@@H]2C(=O)N[C@@H](CCCC[N+](C)(C)C)C(=O)N2[C@@H]1c1cccc(OCCO)c1,-0.0272,3.7,-1.28,-0.207,-0.327,-0.0981,-0.295,-0.444,2.09,0.217,0.792,1.88 (inactive),-0.155,-0.0495,0.321,0.617,0.98,-0.311,-0.0783,0.566
C=CCC(OC(C)=O)[C@@H]1[C@@H](N(Cc2ccc(-c3ccccc3)cc2)C(=O)Cc2ccc(OC)cc2)c2cc(OCCCO)ccc2N1C(=O)c1ccc2ccccc2c1 (stereo not given in full),0.242,-0.856,0.215,0.106,0.335,-0.122,-0.153,-0.57,0.748,0.284,0.234,-0.0949 (inactive),-0.043,-0.176,0.269,0.198,0.165,0.0843,-0.225,0.134
COc1ccc(-c2cc3c(c(CCc4ccccc4)n2)[Si](C(C)C)(C(C)C)O[C@H]3c2ccccc2)cn1,-0.38,-1.8,0.0069,-0.0526,-0.517,-0.12,-0.0192,-0.158,-0.309,0.31,-0.425,-0.161 (inactive),-0.0221,-0.162,-0.299,-0.405,0.0028,-0.605,-0.315,0.571

# Reference: PubChem BioAssay
